Rows were chosen to be rich in hits. Some 2.4% of all compounds tested hit in one or more screens of this group.
D2 PAM-1 – positive allosteric modulators of human D2 dopamine receptor. P14416. actives 0.23% (n = 360,000). DiscoveRx D2 beta-arrestin cells, luminescence, 90 min; 100% = 57 uM dopamine signal. potentiation, % (no concentration beside the values); in the data active = potentiation above about 50%; inconclusive = mostly about 30% to 49%
Target sequence (P14416 whole entry, looked up): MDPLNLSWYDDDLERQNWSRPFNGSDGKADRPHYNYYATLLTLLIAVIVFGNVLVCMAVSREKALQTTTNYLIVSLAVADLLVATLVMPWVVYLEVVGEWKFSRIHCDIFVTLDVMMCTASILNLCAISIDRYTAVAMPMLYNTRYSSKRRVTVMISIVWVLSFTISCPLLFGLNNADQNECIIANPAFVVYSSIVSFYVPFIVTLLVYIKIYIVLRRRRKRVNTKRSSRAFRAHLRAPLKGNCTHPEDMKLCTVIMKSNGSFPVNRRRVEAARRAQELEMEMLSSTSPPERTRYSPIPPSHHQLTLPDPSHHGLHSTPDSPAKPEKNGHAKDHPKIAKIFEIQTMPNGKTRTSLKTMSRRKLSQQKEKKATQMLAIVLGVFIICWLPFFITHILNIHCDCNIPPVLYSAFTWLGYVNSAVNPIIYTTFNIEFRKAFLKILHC
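D2 cells co-treated with compound plus 50 nM dopamine (EC20) for 90 min at 37 deg C to detect potentiation. Beta-arrestin recruitment was read as enzyme-fragment luminescence after 1 h at ambient temperature. Full response was set by 57 uM dopamine.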
D2 ag-1 – activates the human D2 dopamine receptor. P14416. DiscoveRx PathHunter D2 beta-arrestin, luminescence, 90 min; 100% = 57 uM dopamine signal. activation, % (test concentration not listed). actives 0.084% (n = 360,000). AID 624465; in the data active = activation above about 40%; inconclusive = between about 15% and that limit
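Agonist mode: compounds alone added to overnight-plated D2 PathHunter cells for 90 min at 37 C, with 57 uM final dopamine (EC100) defining full response. Beta-arrestin recruitment detected by chemiluminescent reagent, read after 1 h at ambient temperature.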
D2 antag – antagonizes the human D2 dopamine receptor | P14416 | inhibition, % at 10 µM | AID 485344 | actives 2% (n = 340,000) | HEK293 TREx D2 cells, calcium flux, dopamine EC80; in the data active = inhibition above about 30%; inactive = below that, where a call was filed; note: 0% is about no effect
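Calcium flux kinetic readout in an inducible HEK293 TREx D2 line plated overnight at 30 C. After 180 s compound exposure, an EC80 dopamine challenge follows with another 180 s kinetic read to detect antagonism.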
D2 ag-2 – D2 dopamine receptor (human) agonism; P14416; actives 0.53% (n = 340,000); activation, % at 2 µM; HEK293 T-REx D2 cells, calcium flux agonist mode;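 active = activation over 3 SD above normal in the single-dose calcium agonist read, cut at about 30% in these data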; note: 0% is about no effect
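Tetracycline-induced HEK293 Trex cells with D2 receptor force-coupled to calcium signaling, plated overnight at 30 C and loaded with no-wash calcium dye. Calcium flux read kinetically for 180 s after compound addition; responses flag agonists.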
D2 PAM-2 – D2 dopamine receptor (human) potentiation; P14416; HEK293 T-REx D2, calcium flux, EC20 dopamine potentiation; potentiation, % at 10 µM; actives 0.34% (n = 340,000);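 active = potentiation over 3 SD above the plate norm, cut at about 30% in these data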; note: 0% is about no effect
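Tetracycline-induced HEK293 T-REx cells force-coupled to calcium signalling expressed D2; compounds were pin-added after a 10 s baseline, read kinetically 180 s, then an EC20 dopamine challenge followed with a further 180 s calcium read.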
D3 ag – activates human D3 dopamine receptor beta-arrestin recruitment; shares compounds with D2 ag-2; DiscoveRx D3 beta-arrestin cells, luminescence, 90 min; Potency, µM (doses to about 76.9 µM), without a hit: top-dose activation, most hits filed as activators; actives 4% (n = 2,300);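 note: potency is the fitted concentration of half-maximal effect; 100% = dopamine control response; nearly all actives have a fitted effect of over 70% in size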
D2 ag-3 – activates human D2 dopamine receptor in D3 counterscreen; DiscoveRx PathHunter D2 beta-arrestin, luminescence, 90 min; response scale: percent relative to full dopamine signal; Potency, µM (doses to about 76.9 µM), inactives show top-dose activation, actives largely listed as activators; actives 5.9% (n = 2,300); shares compounds with D2 ag-2; note: potency is the fitted concentration of half-maximal effect; % of control where 0% means no effect; nearly all actives have a fitted effect of over 70% in size
Starred values were filed as active, the others as inactive. Unless noted, calls come from the whole dose curve; as a rule, active = well fitted activation curve with a large enough effect; inconclusive = small, poorly fitted or top-dose-only effect; inactive = flat fitted curve, though single readings scatter.

Results for O=S(=O)(NCC(c1cccnc1)N1CCN(Cc2ccccc2)CC1)c1ccccc1 (stereo not drawn) ?
D2 PAM-1: -11; D2 ag-1: -6; D2 antag: 30; D2 ag-2: 61*; D2 PAM-2: -16; D3 ag: -2%; D2 ag-3: 6%

What do the screens show for `C/C(O)=c1/ccc2cccc3nc(C)nc1c23`?
D2 PAM-1: 26; D2 ag-1: 6; D2 antag: -2; D2 ag-2: 7; D2 PAM-2: 5; D3 ag: inconclusive; D2 ag-3: 21%

What do the screens show for `Cc1cccc(OCC(=O)Nc2ccc3c(c2)nc(CCN2CCN(c4ccccn4)CC2)n3C)c1`?
D2 PAM-1: -20; D2 ag-1: 10; D2 antag: 31*; D2 ag-2: 0; D2 PAM-2: -5; D3 ag: 28µM*; D2 ag-3: inconclusive

What do the screens show for `CN(C)S(=O)(=O)c1ccc(Cl)c(NC(=O)CN2CCN(c3ccccn3)CC2)c1`?
D2 PAM-1: 3; D2 ag-1: inconclusive; D2 antag: 27; D2 ag-2: 69*; D2 PAM-2: -25; D3 ag: inconclusive; D2 ag-3: 32µM*

What do the screens show for `CCC(Nc1ccc(-c2nc(-c3ccccn3)no2)cc1[N+](=O)[O-])c1ccccc1` (stereo not drawn)?
D2 ag-2: 2; D2 PAM-2: 7

Results for CC(C)(C)OC(=O)N1CCC(NC(=O)c2nc[nH]c2C(=O)N2CCc3ccccc3C2)CC1 ?
D2 PAM-1: -7; D2 ag-1: -1; D3 ag: -3%; D2 ag-3: -3%

What do the screens show for `Oc1ccc(-c2csc(-c3cccnc3)n2)cc1O`?
D2 PAM-1: 16; D2 ag-1: 6; D2 antag: 4; D2 ag-2: 31*; D2 PAM-2: -10; D3 ag: 16µM*; D2 ag-3: 15%

Results for CC(=O)c1ccc(NC(=O)CCc2c(C)nc3c(c2C)c(=O)n(C)c(=O)n3C)cc1 ?
D2 ag-2: 1; D2 PAM-2: 0

Results for OCC1(Cc2ccccc2)CCN(Cc2ccccn2)CC1 ?
D2 PAM-1: -6; D2 ag-1: 4; D2 antag: -7; D2 ag-2: 0; D2 PAM-2: 10

Results for CCC(=O)N1CCc2cc(S(=O)(=O)CCC(=O)Nc3nc(C)cs3)ccc21 ?
D2 PAM-1: -8; D2 ag-1: 11; D2 antag: 10; D2 ag-2: 64*; D2 PAM-2: -20; D3 ag: 11%; D2 ag-3: 11%

How did NC(=O)c1nsc(C(=O)N(c2ccccc2)C(C(=O)NCc2ccc(F)cc2)c2ccc(O)cc2)c1N (stereo not drawn) do in these assays?
D2 PAM-1: 23; D2 ag-1: 4; D2 antag: 57*; D2 ag-2: 6; D2 PAM-2: 5; D3 ag: 2%; D2 ag-3: -1%

What do the screens show for `COc1cc(C(C)=O)ccc1OCC(O)CN1CCN(c2ccccc2)CC1` (stereo not drawn)?
D2 PAM-1: 9; D2 ag-1: 46*; D2 antag: 85*; D2 ag-2: 85*; D2 PAM-2: -27; D3 ag: inconclusive; D2 ag-3: inconclusive

How did O=C(NCCO)c1cccc(-c2cnc3cccnn23)c1 do in these assays?
D2 PAM-1: -6; D2 ag-1: -7

How did O=C(OCCN1C(=O)c2cccc3c(N4CCOCC4)ccc(c23)C1=O)c1ccccc1Cl do in these assays?
D2 PAM-1: 10; D2 ag-1: 7; D2 PAM-2: -6; D3 ag: inconclusive; D2 ag-3: inconclusive

What do the screens show for `CCOC(=O)Cc1csc(NC(=O)CN2CCN(c3ccccc3)CC2)n1`?
D2 PAM-1: 6; D2 ag-1: 6; D2 antag: 15; D2 ag-2: 5; D2 PAM-2: 9; D3 ag: 10%; D2 ag-3: 26%

How did Cc1c(C(=O)N2CCCC2)oc2c1-c1nn(CC(=O)NCc3ccccc3Br)cc1CC2 do in these assays?
D2 ag-2: -2; D2 PAM-2: 0

Results for CN(C)c1ccc(CN(Cc2ccco2)C(=O)c2ccc(F)cc2)cc1 ?
D2 ag-2: 2; D2 PAM-2: -5

How did COc1ccc(C/C(C)=N/NC(=S)Nc2ccc(C(C)C)cc2)cc1 do in these assays?
D2 PAM-1: -14; D2 ag-1: 2; D2 antag: 36*; D2 ag-2: 0; D2 PAM-2: -1

Results for O=C(NCCS(=O)(=O)N1CCN(c2cccc(Cl)c2)CC1)C1CCCC1 ?
D2 PAM-1: -21; D2 ag-1: -3; D2 antag: -3; D2 ag-2: 0; D2 PAM-2: -2

Results for CC(OC(=O)Cc1c(F)cccc1Cl)C(=O)NC1CCCCC1C (stereo not drawn) ?
D2 PAM-1: -2; D2 ag-1: -5; D2 antag: -9; D2 ag-2: 1; D2 PAM-2: -12; D3 ag: -5%; D2 ag-3: -2%

What do the screens show for `CCOC(=O)c1c(-c2ccc(Cl)cc2)csc1NC(=O)CNCc1ccco1`?
D2 PAM-1: -6; D2 ag-1: -1; D2 antag: 18; D2 ag-2: 51*; D2 PAM-2: -26; D3 ag: -4%; D2 ag-3: -1%

How did CCCN(CCC)CCNC(=O)c1cc2c(-c3ccc(Cl)cc3)nn(C)c2s1 do in these assays?
D2 PAM-1: -3; D2 ag-1: inconclusive; D2 antag: 37*; D2 ag-2: 45*; D2 PAM-2: -16; D3 ag: 12%; D2 ag-3: inconclusive

Results for CCc1nc2nc(C)c(NS(=O)(=O)c3ccc(F)c(C)c3)c(=O)n2[nH]1 ?
D2 ag-2: 0; D2 PAM-2: -1

How did COc1ccc(S(N)(=O)=O)cc1C(=O)NNC(=O)CN(C)S(=O)(=O)c1ccc(Cl)cc1 do in these assays?
D2 PAM-1: -4; D2 ag-1: 0; D2 antag: -11; D2 ag-2: 0; D2 PAM-2: -8

Results for CCOc1cc(CNCCc2ccc(S(N)(=O)=O)cc2)ccc1OCc1ccc(Cl)cc1 ?
D2 PAM-1: 12; D2 ag-1: 4; D2 antag: 65*; D2 ag-2: 2; D2 PAM-2: -2; D3 ag: inconclusive; D2 ag-3: inconclusive

Results for Cc1cc(C(C)(C)C)ccc1OCCN1CCCC1 ?
D2 PAM-1: -5; D2 ag-1: -5; D3 ag: -15%; D2 ag-3: -5%
